Source: the supplement of paper PMC8728848
Shown is part of a subset that was picked to be rich in the strongest signals.

Assays:
Assay in all cases: glycan array binding signal (z-score within array); higher = stronger binding
Details in all cases: glycan notation: IUPAC condensed, linker removed
Fuc(a1-2)Gal(b1-3)GalNAc = target: Fuc(a1-2)Gal(b1-3)GalNAc
Method in brief: (§1)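 The Consortium for Functional Glycomics database supplied 3228 glycan arrays, of which those lacking an available protein sequence were dropped. The binding signal, a within-array Z-score, was averaged across arrays of the same protein sequence and across linkers. Negative scores can be read as non-binding.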

Fuc(a1-4)GlcNAc = target: Fuc(a1-4)GlcNAc
Method in brief: as §1

[1] = target: Gal(a1-3)[Gal(a1-4)]Gal(b1-4)GlcNAc
Method in brief: as §1

[2] = target: Gal(b1-3)GalNAc(b1-3)Gal(a1-4)Gal(b1-4)Glc
Method in brief: as §1

[3] = target: Gal(b1-4)GalNAc(b1-3)[Fuc(a1-2)]Gal(b1-4)GlcNAc
Method in brief: as §1

[4] = target: Gal(b1-4)GlcNAc(b1-3)GalNAc
Method in brief: as §1

[5] = target: Gal(b1-4)GlcNAc(b1-6)GalNAc
Method in brief: as §1

Gal3S6S(b1-4)GlcNAc = target: Gal3S6S(b1-4)GlcNAc
Method in brief: as §1

GalNAc(b1-3)GalNAc = target: GalNAc(b1-3)GalNAc
Method in brief: as §1

[6] = target: GlcNAc(b1-2)Gal(b1-3)GalNAc
Method in brief: as §1

[7] = target: GlcNAc(b1-3)Gal(b1-3)GalNAc
Method in brief: as §1

GlcNAc(b1-3)GalNAc = target: GlcNAc(b1-3)GalNAc
Method in brief: as §1

[8] = target: GlcNAc(b1-6)Gal(b1-4)GlcNAc
Method in brief: as §1

[9] = target: Man(a1-2)Man(a1-3)[Man(a1-6)]Man(a1-6)[Man(a1-2)Man(a1-3)]Man(b1-4)GlcNAc(b1-4)GlcNAc
Method in brief: as §1

Man(b1-4)GlcNAc = target: Man(b1-4)GlcNAc
Method in brief: as §1

[10] = target: Neu5Ac(a2-8)Neu5Ac(a2-8)Neu5Ac
Method in brief: as §1

B1: MPA (Maclura pomifera) (protein)
chain: GVTFDDGAYTGIREINFEYNSETAIGGLRVTYDLNGMPFVAEDHKSFITGFKPVKISLEFPSEYIVEVSGYVGKVEGYTVIRSLTFKTNKQTYGPYGVTNGTPFSLPIENGLIVGFKGSIGYWLDYFSIYLSLNGPNGKSQSIIVGPWGDRVTN
With B1 the “glycan array binding signal (z-score)” value (Fuc(a1-2)Gal(b1-3)GalNAc) was 2.25, the “glycan array binding signal (z-score)” value (Fuc(a1-4)GlcNAc) was -0.223 and the “glycan array binding signal (z-score)” value [1] was -0.16. For the same binder, the “glycan array binding signal (z-score)” value [2] was -0.24, the “glycan array binding signal (z-score)” value [3] was -0.249 and the “glycan array binding signal (z-score)” value [4] was 5.97. The “glycan array binding signal (z-score)” value [5] was -0.161, the “glycan array binding signal (z-score)” value (Gal3S6S(b1-4)GlcNAc) was -0.233 and the “glycan array binding signal (z-score)” value (GalNAc(b1-3)GalNAc) was 6.31. The “glycan array binding signal (z-score)” value [6] was 5.63, the “glycan array binding signal (z-score)” value [7] was 3.46 and the “glycan array binding signal (z-score)” value (GlcNAc(b1-3)GalNAc) was 6.85. For the same binder, the “glycan array binding signal (z-score)” value [8] was -0.229, the “glycan array binding signal (z-score)” value [9] was -0.244 and the “glycan array binding signal (z-score)” value (Man(b1-4)GlcNAc) was -0.24. The “glycan array binding signal (z-score)” value [10] was -0.244.
